Test results: PubChem BioAssay
The source made the active and inactive calls.

How the values were obtained:
[1] = small molecules captured by biotinylated probe aFSTL3 – biochemical, small-molecule microarray, fluorescence 635/667, stem cell growth factor project, primary screen (AID 1064); details: higher = more signal;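 also: measures binding of the biotinylated anti-FSTL3 antibody to printed compounds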
[2] = binders from COS7 lysate, DM2A8 probe, primary screen, torsin A project, cell lysate, small-molecule microarray, fluorescence 635/667 (AID 1065); details: higher = more signal, COS7 lysate expressing mutant human TOR1A
[3] = small molecules captured by biotinylated probe aFGF2 – biochemical, small-molecule microarray, fluorescence 635/667, stem cell growth factor project, primary screen (AID 1067); details: higher = more signal;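 also: measures binding of biotinylated aFGF2 protein to printed compounds on slides; z-score merges feature fluorescence and signal-to-noise across triplicate slides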
[4] = small molecules captured by biotinylated probe aFGF10 – biochemical, small-molecule microarray, fluorescence 635/667, stem cell growth factor project, primary screen (AID 1071); details: higher = more signal;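 also: score merges 667 nm spot intensity and signal to noise from triplicate slides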
[5] = molecular target: Neurogenic locus notch homolog protein 2 (Homo sapiens) (UniProt Q04721); assay: small molecules binding Notch2 protein – biochemical, small-molecule microarray, 635 nm fluorescence, stem cell growth factors, primary screen (AID 1073); details: higher = more signal
[6] = molecular target: Pro-neuregulin-1, membrane-bound isoform (Homo sapiens) (UniProt Q02297); assay: small molecules binding neuregulin-1 protein – biochemical, small-molecule microarray, fluorescence 635/667, psychiatric disease protein project, primary screen (AID 1075); details: NRG1 binding, 635 nm fluorescence, higher = more signal;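 also: score combines 667 nm spot fluorescence with signal to noise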
[7] = system: Neuregulin-1 EGF-like domain; assay: small molecules binding NRG1 EGF domain – biochemical, small-molecule microarray, 635 nm fluorescence, primary screen (AID 1081); details: higher = more signal;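 also: binding of the protein to compounds printed on small-molecule microarray slides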
[8] = FRG1 expression reporter modulators in myotubes – cell-based, C2C12 myotubes, firefly/Renilla luciferase, luminescence, FRG1 inhibition for FSHD, primary screen (AID 1084); details: FRG1 promoter luciferase, higher = more signal, called active from +8 up or from −8 down
[9] = small molecules captured by biotinylated probe aFST – biochemical, small-molecule microarray, fluorescence 635/667, stem cell growth factor project, primary screen (AID 1086); details: higher = more signal;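 also: score merges 667 nm fluorescence with signal-to-noise of each printed compound spot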
[10] = binders of probe aHhip on microarray, primary screen, stem cell growth factor project, biochemical, small-molecule microarray, fluorescence 635/667 (AID 1087); details: higher = more signal;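 also: score merges spot fluorescence at 667nm with spot signal to noise ratio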

Chain of Neurogenic locus notch homolog protein 2 (Homo sapiens) (Q04721 whole entry, looked up, canonical isoform): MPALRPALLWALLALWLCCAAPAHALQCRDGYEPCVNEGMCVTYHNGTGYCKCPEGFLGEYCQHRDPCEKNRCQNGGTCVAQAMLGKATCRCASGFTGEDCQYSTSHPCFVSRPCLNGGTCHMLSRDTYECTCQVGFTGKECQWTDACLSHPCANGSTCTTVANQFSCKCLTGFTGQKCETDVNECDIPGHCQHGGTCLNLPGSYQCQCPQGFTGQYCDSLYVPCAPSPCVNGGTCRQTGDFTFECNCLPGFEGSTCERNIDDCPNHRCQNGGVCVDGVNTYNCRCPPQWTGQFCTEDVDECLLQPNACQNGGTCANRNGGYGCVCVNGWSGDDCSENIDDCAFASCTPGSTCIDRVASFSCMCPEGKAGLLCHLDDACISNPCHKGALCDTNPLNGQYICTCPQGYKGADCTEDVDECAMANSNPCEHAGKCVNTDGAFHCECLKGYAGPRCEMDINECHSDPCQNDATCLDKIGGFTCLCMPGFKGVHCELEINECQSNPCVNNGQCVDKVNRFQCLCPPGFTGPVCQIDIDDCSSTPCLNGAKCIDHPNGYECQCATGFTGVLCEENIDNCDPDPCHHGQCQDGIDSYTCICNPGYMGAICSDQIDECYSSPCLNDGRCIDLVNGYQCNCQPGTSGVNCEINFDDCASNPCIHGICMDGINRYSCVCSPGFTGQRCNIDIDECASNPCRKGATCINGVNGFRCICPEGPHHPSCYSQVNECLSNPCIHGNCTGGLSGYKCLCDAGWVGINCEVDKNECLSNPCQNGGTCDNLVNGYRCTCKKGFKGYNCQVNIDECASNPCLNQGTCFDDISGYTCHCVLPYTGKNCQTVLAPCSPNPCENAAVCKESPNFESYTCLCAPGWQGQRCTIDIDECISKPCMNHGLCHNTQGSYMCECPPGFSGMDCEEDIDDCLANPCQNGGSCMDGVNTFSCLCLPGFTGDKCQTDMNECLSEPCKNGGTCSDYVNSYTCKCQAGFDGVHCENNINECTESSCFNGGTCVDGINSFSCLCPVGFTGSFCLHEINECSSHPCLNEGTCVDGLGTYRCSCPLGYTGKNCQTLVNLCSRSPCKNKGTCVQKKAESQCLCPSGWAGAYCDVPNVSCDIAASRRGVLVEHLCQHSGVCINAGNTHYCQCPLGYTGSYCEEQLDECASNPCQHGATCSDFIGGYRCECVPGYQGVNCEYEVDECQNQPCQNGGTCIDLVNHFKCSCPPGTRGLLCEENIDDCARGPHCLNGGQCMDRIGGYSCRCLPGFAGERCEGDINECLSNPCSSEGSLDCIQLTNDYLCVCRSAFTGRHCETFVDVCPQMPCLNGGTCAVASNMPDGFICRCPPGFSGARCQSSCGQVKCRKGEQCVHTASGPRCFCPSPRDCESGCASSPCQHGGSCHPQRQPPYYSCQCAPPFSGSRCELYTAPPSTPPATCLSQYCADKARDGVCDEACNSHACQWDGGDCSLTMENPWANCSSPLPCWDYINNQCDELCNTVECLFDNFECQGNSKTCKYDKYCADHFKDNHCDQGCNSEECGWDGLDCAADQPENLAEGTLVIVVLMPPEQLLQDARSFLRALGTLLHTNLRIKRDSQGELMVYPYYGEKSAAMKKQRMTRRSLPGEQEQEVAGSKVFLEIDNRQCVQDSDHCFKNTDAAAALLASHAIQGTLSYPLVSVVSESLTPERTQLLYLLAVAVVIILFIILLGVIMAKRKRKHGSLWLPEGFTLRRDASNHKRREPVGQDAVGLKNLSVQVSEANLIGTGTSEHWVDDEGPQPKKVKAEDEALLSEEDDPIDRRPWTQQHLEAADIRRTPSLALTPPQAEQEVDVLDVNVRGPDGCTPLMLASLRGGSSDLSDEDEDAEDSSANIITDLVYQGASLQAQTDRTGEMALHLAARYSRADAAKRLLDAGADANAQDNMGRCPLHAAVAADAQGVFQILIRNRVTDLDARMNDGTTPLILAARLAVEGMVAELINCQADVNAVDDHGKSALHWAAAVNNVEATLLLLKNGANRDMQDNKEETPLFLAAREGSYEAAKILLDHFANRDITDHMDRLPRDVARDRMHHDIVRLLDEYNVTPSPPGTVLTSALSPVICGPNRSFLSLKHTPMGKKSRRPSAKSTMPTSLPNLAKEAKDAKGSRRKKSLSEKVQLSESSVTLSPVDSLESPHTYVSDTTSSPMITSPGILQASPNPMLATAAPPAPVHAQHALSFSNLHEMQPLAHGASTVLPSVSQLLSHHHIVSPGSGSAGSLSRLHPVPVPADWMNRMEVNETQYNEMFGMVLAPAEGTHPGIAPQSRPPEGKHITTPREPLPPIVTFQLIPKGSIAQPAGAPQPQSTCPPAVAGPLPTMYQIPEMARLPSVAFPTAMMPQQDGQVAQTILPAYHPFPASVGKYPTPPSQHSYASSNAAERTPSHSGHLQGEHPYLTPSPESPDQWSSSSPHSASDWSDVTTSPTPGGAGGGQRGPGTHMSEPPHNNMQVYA
Chain of Pro-neuregulin-1, membrane-bound isoform (Homo sapiens) (Q02297 whole entry, looked up, the tested form may be a part, canonical isoform): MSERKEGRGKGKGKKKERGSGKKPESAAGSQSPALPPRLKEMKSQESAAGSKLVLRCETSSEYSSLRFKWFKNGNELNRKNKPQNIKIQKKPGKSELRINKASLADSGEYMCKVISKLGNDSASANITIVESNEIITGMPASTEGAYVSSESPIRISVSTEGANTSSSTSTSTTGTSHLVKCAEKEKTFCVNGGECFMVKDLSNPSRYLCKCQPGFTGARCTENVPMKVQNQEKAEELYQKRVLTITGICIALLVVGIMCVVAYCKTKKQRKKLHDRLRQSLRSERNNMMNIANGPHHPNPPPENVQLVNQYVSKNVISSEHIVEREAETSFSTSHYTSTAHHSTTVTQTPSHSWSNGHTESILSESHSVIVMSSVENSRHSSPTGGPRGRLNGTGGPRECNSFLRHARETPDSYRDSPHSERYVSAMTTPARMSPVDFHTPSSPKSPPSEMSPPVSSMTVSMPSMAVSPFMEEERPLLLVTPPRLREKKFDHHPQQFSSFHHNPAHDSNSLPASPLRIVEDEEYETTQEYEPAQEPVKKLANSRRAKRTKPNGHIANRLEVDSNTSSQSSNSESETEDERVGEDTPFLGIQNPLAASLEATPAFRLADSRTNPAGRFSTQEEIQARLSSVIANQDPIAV

SMILES	composite z-score [1]	composite z-score [2]	composite z-score [3]	composite z-score [4]	composite z-score [5]	composite z-score [6]	composite z-score [7]	z-score [8]	composite z-score [9]	composite z-score [10]
CCc1cc2c(nc1CC)CCN(CCC(C)=NO[C@@H](C)c1cn([C@H](CO)Cc3ccccc3)nn1)C2	-0.0739	0.39	-0.123	0.112	-0.0274	0.373	-0.0269	0.704 (inactive)	0.283	0.115
C=CC[C@@H]1C=C[C@H](ON=C(C)CCC(=O)OC[C@H]2O[C@H](c3ccccc3)C=C[C@@H]2Oc2ccc(OC)cc2)[C@@H](CO)O1	-0.409	-0.324	-0.163	0.13	-1.06	0.372	0.215	0.403 (inactive)	-0.303	-0.147
CC(C)=CCCC(C)=CCON=C1C[C@@H](O)[C@@H](O)[C@@H]2[C@@H]3C(=O)N(c4ccc(F)cc4F)C(=O)[C@@H]3CC[C@H]12	-0.292	0.611	-0.174	0.03	1	1.06	0.849	-0.389 (inactive)	0.573	0.0976
C[C@@H]1CC[C@H]2C(=O)O[C@@H](COc3ccc(C(C)(C)C)cc3)CN2[C@@H]1c1ccc(Br)cc1	-0.368	-0.257	-0.162	-0.249	-0.538	-0.0758	-0.976	1.03 (inactive)	-0.217	-0.134
COC(=O)[C@@H]1CC[C@H](C)[C@@H](c2ccc(C)cc2)N1C(=O)c1ccc(C=NO[C@@H]2O[C@H](COC(C)=O)[C@@H](OC(C)=O)[C@H](OC(C)=O)[C@H]2OC(C)=O)cc1	-0.241	0.427	-0.0985	0.514	0.527	0.0818	0.319	0.861 (inactive)	0.337	0.0749
CO[C@H]1COC(=O)[C@@H](C)COC(=O)[C@H](C)NC(=O)CC=C[C@H]1C	-0.451	1.18	-0.0354	0.222	0.0126	-0.521	0.734	-0.53 (inactive)	0.101	-0.0557
C#CCCCON=C1C[C@@H](O)[C@@H](O)[C@@H]2[C@@H]3C(=O)N(C(C)(C)C)C(=O)[C@@H]3CC[C@@H]12	2.02	0.0189	-0.0468	-0.0755	-0.707	-0.107	-0.117	-0.305 (inactive)	0.987	-0.0645
C#CCCCON=C1C[C@@H](O)[C@@H](O)[C@@H]2[C@@H]3C(=O)N(CC)C(=O)[C@@H]3CC[C@@H]12	-0.572	0.278	-0.143	0.722	0.656	0.614	0.636	-0.0351 (inactive)	0.276	0.235
CC(C)=CCCC(C)=CCON=C1C[C@@H](O)[C@@H](O)[C@@H]2[C@@H]3C(=O)N(Cc4ccccc4)C(=O)[C@@H]3CC[C@@H]12	-0.249	0.585	-0.0548	0.649	0.194	0.34	1.05	0.365 (inactive)	0.172	0.204
CCOC(=O)NN=C1C[C@@H](O)[C@@H](O)[C@@H]2[C@@H]3C(=O)N(C(C)(C)C)C(=O)[C@@H]3CC[C@H]12	-0.306	0.367	-0.163	0.255	0.444	-0.135	0.603	-0.848 (inactive)	0.497	0.0401
CCN1C(=O)[C@H]2[C@H]3[C@H](O)[C@H](O)CC(=O)[C@H]3CC[C@H]2C1=O	-0.652	0.481	-0.0566	0.39	0.132	0.298	0.81	0.276 (inactive)	0.0722	0.0373
CCN1C(=O)[C@H]2[C@H]3[C@H](O)[C@H](O)CC(=NNC(=O)OCc4ccc(OC)cc4)[C@@H]3CC[C@H]2C1=O	1.28	-0.0691	-0.0235	0.0306	-0.213	-0.295	-0.46	0.127 (inactive)	0.508	-0.374
